What was measured:
Details in all cases: concentration: 1 μM, replicates: in singlicate; n = 1
HASPIN = tested on: T1, HASPIN
T1 construct: gene GSG2

HCK = tested on: HCK
HIPK1 = tested on: HIPK1
HIPK2 = tested on: HIPK2
HIPK3 = tested on: HIPK3
HIPK4 = tested on: HIPK4
HPK1 = tested on: HPK1
HUNK = tested on: HUNK
ICK = tested on: ICK
IGF1R = tested on: IGF1R
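Note: KINOMEscan kinase panel screen.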

SMILES | %Inh (HASPIN) | %Inh (HCK) | %Inh (HIPK1) | %Inh (HIPK2) | %Inh (HIPK3) | %Inh (HIPK4) | %Inh (HPK1) | %Inh (HUNK) | %Inh (ICK) | %Inh (IGF1R)
COc1cc(Nc2nccc(N3CCC(NS(=O)(=O)c4ccc(NC(C)=O)cc4)CC3)n2)cc(OC)c1OC [GSK1379825] | 0% | 0% | 0% | 0% | 15% | 0% | 86% | 0% | 0% | 0%
CCn1c(-c2nonc2N)nc2c(-c3ccccc3)ncc(OCCCN)c21.O=C(O)C(F)(F)F.O=C(O)C(F)(F)F [GSK260205] | 9% | 0% | 0% | 0% | 38% | 0% | 0% | 0% | 10% | 0%
Cn1cc(-c2ccc3c(c2)CCN3C(=O)Cc2cc(F)cc(F)c2F)c2c(N)ncnc21 [GSK2634140] | 32% | 0% | 0% | 0% | 15% | 0% | 57% | 12% | 0% | 21%
CCNc1nccc(-c2c(-c3ccc(F)cc3)ncn2C2CCN(C)CC2)n1 | 0% | 0% | 39% | 70% | 66% | 0% | 0% | 0% | 0% | 0%
COc1cccc2c(-c3ccncc3)c(-c3ccc(F)cc3)nn12 [GW468513] | 15% | 0% | 0% | 0% | 10% | 4% | 37% | 18% | 9% | 9%
CN1CCN(Cc2ccc(NC(=O)Nc3ccc(N(C)c4ccnc(Nc5ccc(CS(C)(=O)=O)cc5)n4)cc3)cc2)CC1.Cl [GW827654] | 19% | 47% | 83% | 82% | 91.9% | 90.9% | 99.6% | 0% | 71% | 0%
NCCC(NC(=O)c1cc(Br)c(-c2ccnc3[nH]ccc23)s1)c1ccccc1.O=C(O)C(F)(F)F.O=C(O)C(F)(F)F (centres unmarked) [GSK1307810] | 97.6% | 0% | 53% | 9% | 67% | 93.3% | 69% | 0% | 0% | 0%
COc1cc(Nc2nccc(N3CCC(NC(=O)Nc4ccc5c(c4)OCO5)C3)n2)cc(OC)c1OC (centres unmarked) [GSK1379766] | 0% | 0% | 0% | 0% | 16% | 0% | 78% | 0% | 26% | 0%

Source: article PMC5540273 (PLoS ONE, 2017)
